This passage reports growth inhibition results from PubChem BioAssay (NCI).

Compounds without any hit were thinned out: in the full panel of roughly 79,000, 15% have a hit. Values without a mark were called inactive. Cut-off read from the data, not from the text of the source: active = growth inhibition above about 70%; inactive = the rest.

This assay can be described thus: NCI Yeast Anticancer Drug Screen. Data for the mec2-1 strain (AID 157). Particulars: S. cerevisiae mec2-1 strain, at 1.2 µM, hits give high values. The method, boiled down:
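mec2-1 yeast strain, carrying an alteration in DNA damage repair or cell cycle control, was exposed to compounds; growth inhibition was measured relative to vehicle-treated controls.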
Turning to `NC1CCCCC1N.Nc1c(N=Nc2ccc(-c3ccc(N=Nc4cc(S(=O)(=O)[O-])c5ccccc5c4N)cc3)cc2)cc(S(=O)(=O)[O-])c2ccccc12.[OH3+].[OH3+].[Pt+4]`, the growth inhibition was 0%. Next, `COC(=O)CCC(NC(=S)N/N=C(\C)c1ccccn1)C(=O)OC` (stereo not given): -11%; `NC(=O)C(=O)NNc1ccccc1`: 0%; `COc1cc(C2SCC(=O)N2c2ccc(-c3ccc(-n4c(-c5ccccc5)nc5ccccc5c4=O)cc3)cc2)ccc1O` (stereo not given): 0%. Under `COc1ccc(/C=C/c2sc3ccccc3[n+]2CCCCI)cc1OC` stands -6%; under `Cc1c(C(C)C)cc(OCCO)cc1C(C)C`, -4%; under `Cc1cc(NCCCCCCCCNc2cc(C)nc3cc(N)ccc23)c2ccc(N)cc2n1`, -70%. Turning to `C=C(Cl)COC(=O)Nc1cccc(Cl)c1`, the growth inhibition is -19%.

Turning to `CC(=O)OC1CC2C(C)(C)C(=O)C=C[C@]2(C)C2CCC3(C)C(=CCC3[C@H](CO)C[C@H](O)C(=O)C(C)(C)O)[C@]12C` (stereo not given in full), the growth inhibition was -56%. Under `COc1ccc(/C=C/C(=O)c2ccccc2)cc1OC` stands -6%; under `COc1c(O)c(C=O)c(Br)c(C=O)c1O`, 3%; under `O=[N+]([O-])c1cc(Cl)cnc1Br`, 6%. `Cc1ccc2c(c1)C1(SC(C)C(=O)N1c1ccc(Cl)cc1)C(=O)N2` (stereo not given): the growth inhibition is -2%. As for `COc1cc(CSc2ccc(O)cc2)cc(O)c1O`, the growth inhibition was 4%. Turning to `Cc1ccc2c3ccc4c(c3n(C)c2c1)C(=O)C=CC4=O`, the growth inhibition is -22%.
